Bioassay records deposited in PubChem BioAssay by National Center for Advancing Translational Sciences (NCATS).
Only some compounds are listed: those with a hit (about 21% of all), similar ones and a draw of the others.
Pf growth 48h = inhibits P. falciparum growth in the first generation, 48 h; Potency, µM (doses to about 28.7 µM), hits mostly inhibitors; P. falciparum luciferase growth in erythrocytes, 48 h; AID 504832; 5.9% of 310,000 active
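In quantitative HTS format, infected erythrocytes bearing luciferase-reporter parasites were treated for a single generation at 37 C. Luminescence after adding detection reagent served as the growth measure.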
Pf growth 96h = P. falciparum growth inhibition at 96 hours; P. falciparum luciferase reporter growth, 96 h; Potency, µM (top dose mostly 28.7 µM), hits mostly inhibitors; 6.9% of 320,000 active; AID 504834
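Infected RBCs, 2% Hct / 0.05% parasitemia final; luciferase-reporter P. falciparum; cpd 96 h, 37 C, 5% CO2; luciferase detection reagent; luminescence.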
Shiga toxin inh = inhibitors of Shiga toxin in Vero cells. Vero cells, Shiga toxin protein synthesis inhibition reporter. inhibition, % at 38.7 µM. 9.2% of 290,000 active. AID 2315; in the data active = inhibition mostly above about 28%, no sharp cut-off; inactive = mostly below about 43%
CHX counter = counter-screen for Shiga toxin inhibitors: cycloheximide protein synthesis inhibition; cell reporter, cycloheximide protein synthesis inhibition counterscreen; max response, %; 12% of 300,000 active; in the data active = max response mostly above about 13%, no sharp cut-off; inactive = mostly below about 14%; note: read at 38.3 µM for the half of the compounds with a filed dose
Hits are given with their value; n = inactive; u = inconclusive; x = not tested or not shown. Unless noted, calls come from the whole dose curve; as a rule, active = well fitted inhibition curve with a large enough effect; inconclusive = small, poorly fitted or top-dose-only effect, or another doubt; inactive = no such curve, though single readings can be large or run the other way.

SMILES	Pf growth 48h	Pf growth 96h	Shiga toxin inh	CHX counter
CNS(=O)(=O)c1cccc(C(=O)OCC(=O)Nc2ccc(OC)cc2[N+](=O)[O-])c1	n	n	n	n
CCn1cc(C(=O)NC(C)C)c(=O)c2cc(F)c(N3CCN(C(=O)c4ccco4)CC3)cc21	5.2µM	5.9µM	n	n
O=C(Nc1ccc(C(=O)NCCCN2CCCCC2)cc1)C1=CSCCO1	n	u	n	n
O=C(NCCc1c[nH]c2ccccc12)C(=O)NCC1OCCN1S(=O)(=O)c1ccccc1 (stereo not drawn)	n	n	n	n
CC(C)(C)c1csc(NC(=O)CS(=O)(=O)c2ccccc2)n1	n	n	127	39
CCOc1ccc2nc(Cl)c(CN(C(=O)c3cnccn3)C3CCCC3)cc2c1	u	n	n	n
O=C(Nc1ccc(N2CCCC2)c(Cl)c1)c1ccccc1[N+](=O)[O-]	n	u	n	27
Cc1ccc(Nc2nc(N/N=C\c3ccc4c(c3)OCO4)nc(N3CCOCC3)n2)cc1	10µM	u	n	n
Cc1ccc(N2C(=O)N(CC(=O)N3c4ccccc4CC3C)C(=O)C2C)cc1 (stereo not drawn)	n	n	x	x
CCCC(=O)NC(c1ccc(OCC)cc1)c1ccc(OC)c(OC)c1 (stereo not drawn)	u	n	n	n
O=C(CSCc1cc(=O)n2nc(C3CC3)sc2n1)Nc1ccccc1Cl	u	3.3µM	n	n
C/C(=N\Nc1nc(C(=O)O)cs1)c1ccccc1	n	n	n	23
CCCNC(=O)c1ccc(C)c(NC(=O)C2=C(C)OCCS2)c1	n	n	n	n
COc1ccccc1C1=NOC(C)(c2sc(-c3ccc(Cl)cc3)nc2C)C1 (stereo not drawn)	n	n	31	20
CC(C)(C)NC(=O)C(OC(=O)c1cccs1)c1ccc(C#N)cc1 (stereo not drawn)	n	n	n	n
Cc1cc(=O)oc2c(C)c(OCC(=O)N3CCN(C(=O)C4COc5ccccc5O4)CC3)ccc12 (stereo not drawn)	10µM	9.3µM	n	n
COc1cc(C(=O)NC2CCN(Cc3ccccc3)CC2)cc(Cl)c1OC	u	u	n	n
Cc1nc(SCc2ccc(Cl)c(Cl)c2)n[nH]1	n	u	n	16
CCOc1ccc(/C=N/NC(=O)C(OC)c2ccccc2)cc1 (stereo not drawn)	u	9.3µM	n	n
CCOC(=O)CC1CCCCN1C(=O)c1ccc2nc(CCOC)oc2c1 (stereo not drawn)	n	n	n	n
Cc1ccc(C2C3=C(CC(C)(C)CC3=O)N=C3c4ccccc4C(=O)C32)cc1 (stereo not drawn)	8.3µM	n	n	n
CC(C)(C)NC(=O)c1ccnc(C(C)(C)C)c1	x	n	n	n
Cc1ccc(S(=O)(=O)Cn2nnnc2C(C(C)C)N2CCN(Cc3ccco3)CC2)cc1 (stereo not drawn)	10µM	n	n	n
O=C(Nc1ccc(S(=O)(=O)Nc2ccccc2)cc1)c1ccc(CN2CCOCC2)cc1	u	n	n	n
COc1ccc2nc(NC(=O)c3ccoc3C)sc2c1	n	n	38	48
SMILES	Pf growth 48h	Pf growth 96h	Shiga toxin inh	CHX counter
COc1cc(C2NC(=O)NC(c3ccccc3)=C2C(C)=O)c(Br)c(Br)c1O (stereo not drawn)	1.3µM	0.74µM	x	n
CC(=O)c1ccc(N=C2SCCCN2C(=O)C2CCCC2)cc1	n	n	n	n
N#CN(Cc1ccccc1)Cc1ccccc1	n	n	n	n
Cc1ccc(C(=O)NCC(=O)N2CCCCCC2)cc1	n	n	46	50
CCOC(=O)c1c(CSc2ccccc2)n(C)c2cc(Br)c(OC)c(O)c12	u	u	n	n
O=C(Nc1ccc(S(=O)(=O)N2CCOCC2)cc1)c1ccco1	n	n	n	n
CC/C=C/[C@@H](c1ccccc1)[C@H](C)C(O)CC(=O)SC(C)(C)C (stereo partly drawn)	x	x	n	n
O=C(Nc1ccccc1C(=O)O)c1ccccc1	x	n	n	n
CC(C)CCNC(=O)C1CCC(CNS(=O)(=O)c2ccc(Cl)cc2)CC1 (stereo not drawn)	n	n	n	n
Cc1cccc(N2CCN(C(=O)c3c(-c4ccccc4)noc3C)CC2)c1C	u	10µM	n	n
COCC(=O)n1nc(-c2ccccc2)nc1NCc1ccc(N(C)C)cc1	n	u	65	38
CCn1cc(CNC(=O)C2CCC(=O)N(C3CCCCCC3)C2)cn1 (stereo not drawn)	n	n	n	n
O=C(O)c1ccccc1OS(=O)(=O)O	x	x	n	n
COc1cccc(C(=O)NCC(c2ccco2)N2CCOCC2)c1 (stereo not drawn)	n	n	x	x
COc1ccc(OCC(=O)N/N=C2\CCc3ccccc32)cc1	x	n	n	n
CN(C)S(=O)(=O)c1cc(NC(=O)c2ccc(-n3ccnc3)c([N+](=O)[O-])c2)ccc1Cl	8.3µM	u	n	n
COc1ccccc1N1CCN(c2nc3ccccc3nc2C(C#N)C(=O)OC(C)C)CC1 (stereo not drawn)	1.85µM	2.08µM	n	n
CC(=O)c1ccc2c(c1)OCO2	n	n	n	n
CC(C)Oc1ccc(C(CC(=O)O)n2cnnn2)cc1 (stereo not drawn)	n	n	n	n
CCN(CC)CCN(C(=O)c1ccc(CN2CCCCC2)o1)C(C(=O)NC1CCCCC1)c1ccc(F)cc1 (stereo not drawn)	n	n	60	42
Cc1cccc(-c2ccc(-c3cc(=O)oc4cc(C)cc(C)c34)cc2)c1	x	x	n	n
COc1ccccc1CNC(=O)CCS(=O)(=O)Cc1ccc(C)cc1	n	n	n	n
Oc1c(Br)cc(Br)cc1CNc1cccc2cccnc12	u	u	n	n
CC(=O)N1CCN(CC(=O)c2ccc(Br)cc2)CC1	n	n	n	n
COc1ccc(NC(=O)C(=O)NCCN2CCN(C(=O)c3ccco3)CC2)cc1	n	0.928µM	n	n
SMILES	Pf growth 48h	Pf growth 96h	Shiga toxin inh	CHX counter
CCC1CN(C(=O)N2CCC(C(=O)NCc3ccc(C)o3)CC2)c2ccccc2O1 (stereo not drawn)	n	9.3µM	n	n
CCc1ccc(C2/C=C\CNC(c3ccccc3)C(=O)N2Cc2ccc(C)cc2)cc1 (stereo not drawn)	x	x	n	n
O=C(Nc1cc(C(F)(F)F)ccc1-n1cncn1)c1ccc(-c2ccccc2)cc1	x	u	n	n
O=C(/C=C/c1ccco1)NC(=S)Nc1cc(C(F)(F)F)ccc1N1CCOCC1	n	u	n	n
CS(=O)(=O)c1ccc(Cl)c(NC(=O)COC(=O)Cc2c[nH]c3ccccc23)c1	n	n	x	x
O=C(Nc1nc2ccccc2s1)c1cnccn1	x	n	53.2	31.5
